These results are taken from PMC7862700, “An all-to-all approach to the identification of sequence-specific readers for epigenetic DNA modifications on cytosine”.

Common to all, as to assay: DAPPL (digital affinity profiling via proximity ligation, sequencing); 10 mM Tris-HCl pH 7.5, 50 mM NaCl, 1 mM DTT, 4% glycerol, room temperature, 30 min; GST-TFs on glutathione beads, 16-mer random dsDNA library, 0.1% formaldehyde crosslink after washing; high values mean tight binding
For one experiment, the target named is T1, FEV (Homo sapiens, UniProt Q99581 1-238).
T1 sequence: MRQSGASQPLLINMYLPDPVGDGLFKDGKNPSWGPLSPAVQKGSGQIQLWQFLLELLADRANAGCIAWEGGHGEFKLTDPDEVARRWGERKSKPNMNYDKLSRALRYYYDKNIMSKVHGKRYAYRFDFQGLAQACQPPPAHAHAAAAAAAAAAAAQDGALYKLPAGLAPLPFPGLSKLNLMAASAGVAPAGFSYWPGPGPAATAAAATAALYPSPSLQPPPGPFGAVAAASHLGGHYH
The conditions noted are these: protein: recombinant; tags: N-terminal GST; dsDNA, one strand shown. In short, it runs like this: (§1)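 In yeast, human transcription factors were expressed with a GST fusion, then pulled down on glutathione beads and given DNA barcodes. Pooled with a tag-only sample, they were exposed to 200 nmole of a 16-mer random double-stranded DNA library (Tris/NaCl/DTT/glycerol buffer, room temperature, 30 min), washed, crosslinked with 0.1% formaldehyde, proximity-ligated using BsaI/T4 ligase for 1 h at 37 °C, PCR-amplified and read on an Illumina NextSeq500. Each hexamer's frequency of reads for a factor, divided by the matching frequency for the tag-only sample, gives the binding signal.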

The target of another experiment is ETV5 (Homo sapiens, UniProt P41161 1-510). The following applies: protein: recombinant; tags: N-terminal GST; dsDNA, one strand shown. In short, it runs like this: as §1
Chain of ETV5 (P41161 whole entry): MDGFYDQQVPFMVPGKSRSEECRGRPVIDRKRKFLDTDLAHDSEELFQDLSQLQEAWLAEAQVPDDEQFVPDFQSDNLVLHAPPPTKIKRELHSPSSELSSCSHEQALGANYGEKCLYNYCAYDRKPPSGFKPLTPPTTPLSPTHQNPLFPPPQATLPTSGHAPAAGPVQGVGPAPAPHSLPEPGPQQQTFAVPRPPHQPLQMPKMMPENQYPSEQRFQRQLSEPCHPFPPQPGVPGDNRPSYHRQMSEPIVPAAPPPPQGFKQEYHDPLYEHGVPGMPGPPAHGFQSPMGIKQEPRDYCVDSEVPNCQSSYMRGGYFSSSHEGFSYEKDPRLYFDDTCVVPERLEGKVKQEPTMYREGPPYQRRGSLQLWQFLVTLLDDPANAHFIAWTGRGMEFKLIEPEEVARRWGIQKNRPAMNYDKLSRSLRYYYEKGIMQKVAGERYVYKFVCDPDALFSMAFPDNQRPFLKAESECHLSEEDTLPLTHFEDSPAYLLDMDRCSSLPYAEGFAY
The target of a further experiment is HSF1 (Homo sapiens, UniProt Q00613 1-529). The following applies: protein: recombinant; tags: N-terminal GST; chain copies: 3; dsDNA, one strand shown. In short, it runs like this: as §1
Chain of HSF1 (Q00613 whole entry): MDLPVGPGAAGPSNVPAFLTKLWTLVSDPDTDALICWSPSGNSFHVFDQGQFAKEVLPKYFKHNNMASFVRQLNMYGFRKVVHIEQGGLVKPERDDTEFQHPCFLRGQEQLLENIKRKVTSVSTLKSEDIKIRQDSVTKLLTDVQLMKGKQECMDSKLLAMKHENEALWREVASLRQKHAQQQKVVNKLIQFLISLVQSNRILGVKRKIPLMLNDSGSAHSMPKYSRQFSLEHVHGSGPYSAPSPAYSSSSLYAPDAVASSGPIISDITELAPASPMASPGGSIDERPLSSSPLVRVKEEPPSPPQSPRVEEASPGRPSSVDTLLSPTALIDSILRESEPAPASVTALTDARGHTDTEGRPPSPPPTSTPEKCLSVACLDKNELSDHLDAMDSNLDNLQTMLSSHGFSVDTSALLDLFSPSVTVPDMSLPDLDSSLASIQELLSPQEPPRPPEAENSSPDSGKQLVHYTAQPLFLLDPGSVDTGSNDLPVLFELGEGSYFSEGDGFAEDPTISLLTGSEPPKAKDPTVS
The target of another experiment is T2, SPIC (Homo sapiens, UniProt Q8N5J4 1-248).
T2 sequence: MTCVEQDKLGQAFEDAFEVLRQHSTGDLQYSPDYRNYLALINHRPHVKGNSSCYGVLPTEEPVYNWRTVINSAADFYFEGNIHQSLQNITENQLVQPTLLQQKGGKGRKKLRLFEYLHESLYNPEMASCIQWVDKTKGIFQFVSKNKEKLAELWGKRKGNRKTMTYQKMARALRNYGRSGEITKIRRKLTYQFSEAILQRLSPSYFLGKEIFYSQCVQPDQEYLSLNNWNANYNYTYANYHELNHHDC
The following applies: protein: recombinant; tags: N-terminal GST; dsDNA, one strand shown. In short, it runs like this:
as §1

The next experiment deals with ELF4 (Homo sapiens, UniProt Q99607 1-663). The conditions noted are these: protein: recombinant; tags: N-terminal GST; dsDNA, one strand shown. In short, it runs like this: as §1
Chain of ELF4 (Q99607 whole entry): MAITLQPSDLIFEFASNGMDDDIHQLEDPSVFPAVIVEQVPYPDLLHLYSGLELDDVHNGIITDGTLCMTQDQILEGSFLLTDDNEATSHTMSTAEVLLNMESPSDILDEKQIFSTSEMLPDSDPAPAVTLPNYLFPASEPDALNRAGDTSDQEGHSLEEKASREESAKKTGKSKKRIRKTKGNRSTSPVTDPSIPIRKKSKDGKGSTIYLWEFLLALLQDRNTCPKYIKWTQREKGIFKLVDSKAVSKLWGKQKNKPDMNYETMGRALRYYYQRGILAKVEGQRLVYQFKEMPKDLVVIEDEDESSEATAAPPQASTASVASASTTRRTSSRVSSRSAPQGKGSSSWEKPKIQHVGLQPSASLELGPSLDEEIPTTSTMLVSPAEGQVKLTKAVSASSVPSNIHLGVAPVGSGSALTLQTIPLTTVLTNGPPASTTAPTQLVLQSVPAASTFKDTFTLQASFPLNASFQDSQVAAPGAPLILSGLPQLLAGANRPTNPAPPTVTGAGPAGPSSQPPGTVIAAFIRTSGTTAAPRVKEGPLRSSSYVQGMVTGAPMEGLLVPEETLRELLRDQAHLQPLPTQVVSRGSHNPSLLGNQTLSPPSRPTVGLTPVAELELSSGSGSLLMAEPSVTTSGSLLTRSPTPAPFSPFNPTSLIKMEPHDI
The target in a further experiment is T3, ELK4 (Homo sapiens, UniProt P28324-2 1-405).
T3 sequence: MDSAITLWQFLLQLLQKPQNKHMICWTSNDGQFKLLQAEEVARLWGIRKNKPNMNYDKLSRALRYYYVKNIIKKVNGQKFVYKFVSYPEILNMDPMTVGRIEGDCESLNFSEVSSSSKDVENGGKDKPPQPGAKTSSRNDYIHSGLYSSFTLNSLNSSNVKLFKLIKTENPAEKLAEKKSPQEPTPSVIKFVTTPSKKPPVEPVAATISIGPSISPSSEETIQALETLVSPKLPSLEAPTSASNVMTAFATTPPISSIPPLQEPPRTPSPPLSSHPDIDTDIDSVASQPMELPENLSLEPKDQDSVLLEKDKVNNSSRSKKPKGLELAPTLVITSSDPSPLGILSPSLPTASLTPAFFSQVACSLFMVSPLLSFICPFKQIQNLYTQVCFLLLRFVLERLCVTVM
The following applies: protein: recombinant; tags: N-terminal GST; dsDNA, one strand shown. In short, it runs like this: as §1

For the next experiment, the target named is T4, ETV2 (Homo sapiens, UniProt O00321 1-342).
T4 sequence: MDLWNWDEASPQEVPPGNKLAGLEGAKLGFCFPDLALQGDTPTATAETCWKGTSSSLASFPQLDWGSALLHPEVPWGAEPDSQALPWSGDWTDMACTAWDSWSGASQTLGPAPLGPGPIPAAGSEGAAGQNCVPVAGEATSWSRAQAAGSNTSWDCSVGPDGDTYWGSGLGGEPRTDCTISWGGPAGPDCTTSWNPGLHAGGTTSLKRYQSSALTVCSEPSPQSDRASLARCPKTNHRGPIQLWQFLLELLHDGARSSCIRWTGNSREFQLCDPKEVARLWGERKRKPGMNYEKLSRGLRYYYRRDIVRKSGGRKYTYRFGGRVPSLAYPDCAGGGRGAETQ
The conditions noted are these: protein: recombinant; tags: N-terminal GST; dsDNA, one strand shown. In short, it runs like this: as §1

Another experiment has as its target T5, ELF3 (Homo sapiens, UniProt P78545 1-371).
T5 sequence: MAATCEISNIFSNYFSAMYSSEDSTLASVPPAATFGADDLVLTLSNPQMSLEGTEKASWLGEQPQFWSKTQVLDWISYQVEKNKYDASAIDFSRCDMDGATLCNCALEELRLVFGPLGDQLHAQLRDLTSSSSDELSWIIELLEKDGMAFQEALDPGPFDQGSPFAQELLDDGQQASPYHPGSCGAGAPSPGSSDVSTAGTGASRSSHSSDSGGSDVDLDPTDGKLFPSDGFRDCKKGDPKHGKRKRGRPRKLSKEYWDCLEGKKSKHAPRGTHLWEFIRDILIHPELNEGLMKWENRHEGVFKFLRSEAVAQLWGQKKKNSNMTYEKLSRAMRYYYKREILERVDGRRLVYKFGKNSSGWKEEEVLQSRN
The following applies: protein: recombinant; tags: N-terminal GST; dsDNA, one strand shown. In short, it runs like this: as §1

A further experiment addresses CRX (Homo sapiens, UniProt O43186 1-299). The following applies: protein: recombinant; tags: N-terminal GST; dsDNA, one strand shown. In short, it runs like this: as §1
A further experiment deals with ETV1 (Homo sapiens, UniProt P50549 1-477). The following applies: protein: recombinant; tags: N-terminal GST; dsDNA, one strand shown. In short, it runs like this:
as §1

Chain of CRX (O43186 whole entry): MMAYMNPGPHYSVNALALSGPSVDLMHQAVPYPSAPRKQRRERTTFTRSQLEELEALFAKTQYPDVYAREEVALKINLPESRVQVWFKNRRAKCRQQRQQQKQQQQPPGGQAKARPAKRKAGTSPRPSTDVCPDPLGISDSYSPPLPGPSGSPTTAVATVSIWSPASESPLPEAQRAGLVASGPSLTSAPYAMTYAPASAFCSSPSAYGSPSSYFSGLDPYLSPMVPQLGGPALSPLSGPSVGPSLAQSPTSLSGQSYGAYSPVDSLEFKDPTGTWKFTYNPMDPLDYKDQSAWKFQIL
Chain of ETV1 (P50549 whole entry): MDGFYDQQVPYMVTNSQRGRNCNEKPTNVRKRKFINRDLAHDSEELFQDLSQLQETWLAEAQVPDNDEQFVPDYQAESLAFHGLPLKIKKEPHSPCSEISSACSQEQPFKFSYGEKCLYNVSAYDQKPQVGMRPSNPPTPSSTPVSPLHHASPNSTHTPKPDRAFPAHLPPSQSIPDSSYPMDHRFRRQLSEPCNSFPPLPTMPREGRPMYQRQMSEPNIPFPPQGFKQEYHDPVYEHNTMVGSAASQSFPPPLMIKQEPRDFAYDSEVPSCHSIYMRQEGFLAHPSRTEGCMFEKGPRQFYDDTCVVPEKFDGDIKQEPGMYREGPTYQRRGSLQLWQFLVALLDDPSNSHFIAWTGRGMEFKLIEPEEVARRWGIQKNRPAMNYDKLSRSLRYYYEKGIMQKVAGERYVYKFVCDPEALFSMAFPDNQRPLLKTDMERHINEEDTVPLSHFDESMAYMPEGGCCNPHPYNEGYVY

ATACTA: the binding signal with FEV was 1.13 fold enrichment (6-mer frequency, TF over GST control); with ETV5 it was 1.13 fold enrichment (6-mer frequency, TF over GST control); with HSF1, 1.34 fold enrichment (6-mer frequency, TF over GST control); with SPIC it was 1.1 fold enrichment (6-mer frequency, TF over GST control); with ELF4 it was 1.19 fold enrichment (6-mer frequency, TF over GST control); with ELK4, 1.19 fold enrichment (6-mer frequency, TF over GST control). In addition, the binding signal with ETV2 is 1.14 fold enrichment (6-mer frequency, TF over GST control); with ELF3 it was 1.08 fold enrichment (6-mer frequency, TF over GST control); with CRX, 1.38 fold enrichment (6-mer frequency, TF over GST control); with ETV1 it was 1.1 fold enrichment (6-mer frequency, TF over GST control).
